In PubChem BioAssay (EPA / NIEHS):
Inconclusive results are not listed. The source made the active and inactive calls. How the source made its calls: active means hit-call score of the fitted dose curve at least 0.9, where 1 is the maximum; inconclusive means response in the unintended direction; inactive means score below 0.9.

What follows are molecules tested against human Matrix Metalloproteinase-1 (MMP1), MMP1 (gene 4312) (UniProt P03956) (assay: NVS_ENZ_hMMP1: NovaScreen (NVS) Enzymatic Assay for human Matrix Metalloproteinase-1 (MMP1) (AID 2283181)).
Procedure, shortened: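 Human MMP1 enzyme activity measured by fluorescence 1 h after dosing, cell-free, with a specific substrate. Screened in duplicate at 25 uM; hits (e.g. 30% inhibition) run in concentration-response up to 50 uM; loss of signal versus DMSO.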

human Matrix Metalloproteinase-1 (MMP1), MMP1 (gene 4312), sequence (P03956 whole entry, looked up): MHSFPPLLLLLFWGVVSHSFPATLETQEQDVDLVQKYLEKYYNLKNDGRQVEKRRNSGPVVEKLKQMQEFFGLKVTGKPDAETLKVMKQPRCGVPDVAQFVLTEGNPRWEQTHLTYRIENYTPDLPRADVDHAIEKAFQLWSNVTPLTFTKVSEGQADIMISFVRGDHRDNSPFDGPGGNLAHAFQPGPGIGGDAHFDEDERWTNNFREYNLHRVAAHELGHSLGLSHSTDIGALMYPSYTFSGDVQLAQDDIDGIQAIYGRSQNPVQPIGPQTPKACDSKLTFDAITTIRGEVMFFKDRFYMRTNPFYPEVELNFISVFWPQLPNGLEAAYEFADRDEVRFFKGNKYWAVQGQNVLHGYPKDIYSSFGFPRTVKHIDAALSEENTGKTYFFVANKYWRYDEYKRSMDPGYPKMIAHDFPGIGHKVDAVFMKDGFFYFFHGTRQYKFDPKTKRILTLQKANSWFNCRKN

Row | SMILES | outcome | AC50
1 | CCCCCCCCCC[N+](C)(C)CCCCCCCCCC | inactive | –
2 | O=C(O)C(F)(F)C(F)(F)C(F)(F)C(F)(F)C(F)(F)C(F)(F)C(F)(F)C(F)(F)C(F)(F)F | inactive | –
3 | CC(C)(c1ccccc1)c1ccc(O)cc1 | – | 10.5 µM (active)
4 | Oc1ccc(C(c2ccc(O)cc2)(C(F)(F)F)C(F)(F)F)cc1 | – | 5.26 µM (active)
5 | O=NN(c1ccccc1)c1ccccc1 | inactive | –

These molecules were tested against human Matrix Metalloproteinase-7 (MMP7), MMP7 (gene 4316) (UniProt P09237) (assay: NVS_ENZ_hMMP7: NovaScreen (NVS) Enzymatic Assay for human Matrix Metalloproteinase-7 (MMP7) (AID 2283183)).
Description: NVS_ENZ_hMMP7 is a biochemical, single-readout assay that uses extracted gene-proteins in a cell-free assay. Measurements were taken 1 hour after chemical dosing in a 96-well plate.NVS_ENZ_hMMP7 is one of one assay component(s) measured or calculated from the NVS_ENZ_hMMP7 assay. It is designed to make measurements of enzyme activity, a form of enzyme reporter, as detected with fluorescence intensity signals by Fluorescence technology.Data from the assay component NVS_ENZ_hMMP7 was analyzed into 1 assay endpoint. This assay endpoint, NVS_ENZ_hMMP7, was analyzed in the positive analysis fitting direction relative to DMSO as the negative control and baseline of activity. Using a type of enzyme reporter, loss-of-signal activity can be used to understand changes in the enzymatic activity as they relate to the gene MMP7. Furthermore, this assay endpoint can be referred to as a primary readout, because this assay has produced multiple assay endpoints where this one serves a enzymatic activity function. To generalize the intended target to other relatable targets, this assay endpoint is annotated to the protease intended target family, where the subfamily is matrix metalloproteinase.
Binding assays used specific radioligands (tritiated, iodinated) with non-radioactive competitive displacement ligands in agonist or antagonist protocols (as indicated) and various reference compounds and inhibitors to titrate specific binding to receptors and transporters. Most enzyme assays (CYPs, kinases, phosphatases, proteases, HDACs) used recombinant protein and specific substrates (fluorescence mostly, some colorimetric and radioactive) and inhibitors, followed by a biochemical separation of substrate and product. All assays for the biochemical HTS were initially run in duplicate at a single concentration (10 uM for CYP450 assays and 25 uM for all others). Assay-chemical combinations meeting a pre-defined threshold (e.g., 30% inhibition and other criteria defined below) were then run in singleton concentration-response format with maximum concentration of 20 uM for CYPs and 50 uM for all others. Each assay was run with positive and negative controls, and concurrent controls on every plate. The follow-up (secondary) screen tested active chemical-pairs in concentration series, as well as a few additional assays not tested in the primary screen, some selected negative inactives, and several cases re-run in the concentration series for confirmatory purposes.

human Matrix Metalloproteinase-7 (MMP7), MMP7 (gene 4316), sequence (P09237 whole entry, looked up): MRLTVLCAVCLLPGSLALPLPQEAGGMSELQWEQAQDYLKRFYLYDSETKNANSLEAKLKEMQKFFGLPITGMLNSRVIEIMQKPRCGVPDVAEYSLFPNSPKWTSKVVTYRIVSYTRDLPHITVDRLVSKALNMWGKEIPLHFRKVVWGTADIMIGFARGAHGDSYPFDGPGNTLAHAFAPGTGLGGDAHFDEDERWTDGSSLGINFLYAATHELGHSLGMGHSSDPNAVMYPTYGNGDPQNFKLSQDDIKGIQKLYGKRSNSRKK

Row | SMILES | outcome
6 | O=C(O)C(F)(F)C(F)(F)C(F)(F)C(F)(F)C(F)(F)F | inactive
7 | O=S(=O)(O)C(F)(F)C(F)(F)C(F)(F)C(F)(F)C(F)(F)C(F)(F)F | inactive
8 | O=C(N[C@H]1CN2CCC1CC2)c1cc2ccoc2cn1 | inactive
9 | Oc1ccc(C(c2ccc(O)cc2)(C(F)(F)F)C(F)(F)F)cc1 | inactive

The molecules below were run against human Mitogen- and Stress-activated Protein Kinase-1 (Msk1), RPS6KA5 (gene 9252) (UniProt O75582) (assay: NVS_ENZ_hMsk1: NovaScreen (NVS) Enzymatic Assay for human Mitogen- and Stress-activated Protein Kinase-1 (Msk1) (AID 2283187)).
Procedure, shortened: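 Recombinant kinase with fluorescent substrate; product separated by electrophoretic mobility shift, read 1 h after dosing. Screened in duplicate at 25 uM; hits (e.g. ≥30% inhibition) tested in concentration–response up to 50 uM. DMSO baseline.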

human Mitogen- and Stress-activated Protein Kinase-1 (Msk1), RPS6KA5 (gene 9252), sequence (O75582 whole entry, looked up): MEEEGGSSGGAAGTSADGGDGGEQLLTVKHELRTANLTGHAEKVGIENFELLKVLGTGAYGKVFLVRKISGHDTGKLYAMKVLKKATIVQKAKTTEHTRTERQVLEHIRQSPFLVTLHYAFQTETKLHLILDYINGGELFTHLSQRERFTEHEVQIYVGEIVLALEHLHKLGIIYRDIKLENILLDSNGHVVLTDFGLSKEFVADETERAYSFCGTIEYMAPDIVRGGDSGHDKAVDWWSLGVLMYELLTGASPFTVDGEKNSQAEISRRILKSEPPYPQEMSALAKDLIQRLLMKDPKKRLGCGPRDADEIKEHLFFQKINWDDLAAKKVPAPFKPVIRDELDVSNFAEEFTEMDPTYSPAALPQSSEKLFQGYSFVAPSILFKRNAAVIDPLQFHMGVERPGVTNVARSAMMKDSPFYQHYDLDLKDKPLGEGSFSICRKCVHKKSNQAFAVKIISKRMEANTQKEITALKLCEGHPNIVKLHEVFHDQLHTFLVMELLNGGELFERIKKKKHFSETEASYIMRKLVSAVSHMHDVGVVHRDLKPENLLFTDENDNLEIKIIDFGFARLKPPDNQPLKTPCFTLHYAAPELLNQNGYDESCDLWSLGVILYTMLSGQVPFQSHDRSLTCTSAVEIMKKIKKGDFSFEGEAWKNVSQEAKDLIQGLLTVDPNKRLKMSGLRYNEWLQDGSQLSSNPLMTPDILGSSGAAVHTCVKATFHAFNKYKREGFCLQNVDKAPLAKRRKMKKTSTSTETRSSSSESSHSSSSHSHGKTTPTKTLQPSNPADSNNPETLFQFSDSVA

Row | SMILES | AC50 | outcome
10 | CC1=C2C[C@H]3[C@@H](CC=C4C[C@@H](O)CC[C@@]43C)[C@@H]2CC[C@]12O[C@@H]1C[C@H](C)CN[C@H]1[C@H]2C | 19 µM (active) | –
11 | O=C(O)C(F)(F)C(F)(F)C(F)(F)C(F)(F)C(F)(F)C(F)(F)C(F)(F)C(F)(F)F | – | inactive
12 | CCSC(=O)N(CC)C1CCCCC1 | – | inactive

These molecules were tested against human p21 Activated Kinase 4 (PAK4), PAK4 (gene 10298) (UniProt O96013) (assay: NVS_ENZ_hPAK4: NovaScreen (NVS) Enzymatic Assay for human p21 Activated Kinase 4 (PAK4) (AID 2283189)).
Procedure, shortened: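 Cell-free recombinant human PAK4 activity assay; fluorescent substrate and product separated by electrophoretic mobility shift, read 1 h after dosing. Initially tested in duplicate at 25 uM, relative to DMSO baseline.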

human p21 Activated Kinase 4 (PAK4), PAK4 (gene 10298), sequence (O96013 whole entry, looked up): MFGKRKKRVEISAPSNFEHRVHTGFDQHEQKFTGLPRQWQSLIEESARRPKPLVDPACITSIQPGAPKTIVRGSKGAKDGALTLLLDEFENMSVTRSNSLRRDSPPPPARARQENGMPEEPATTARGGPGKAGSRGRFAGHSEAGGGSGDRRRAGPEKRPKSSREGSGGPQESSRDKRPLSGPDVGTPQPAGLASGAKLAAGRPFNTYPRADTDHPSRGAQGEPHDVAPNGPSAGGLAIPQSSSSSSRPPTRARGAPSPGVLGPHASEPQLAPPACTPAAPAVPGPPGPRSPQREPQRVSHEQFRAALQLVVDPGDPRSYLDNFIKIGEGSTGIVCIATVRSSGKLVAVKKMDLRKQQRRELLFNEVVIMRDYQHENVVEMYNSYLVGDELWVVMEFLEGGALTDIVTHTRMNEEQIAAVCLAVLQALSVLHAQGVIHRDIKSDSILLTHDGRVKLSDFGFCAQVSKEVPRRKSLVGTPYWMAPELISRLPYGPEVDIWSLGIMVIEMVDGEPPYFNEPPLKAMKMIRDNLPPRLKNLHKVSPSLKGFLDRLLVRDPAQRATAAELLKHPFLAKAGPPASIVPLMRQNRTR

Row | SMILES | outcome
13 | CC1=C2C[C@H]3[C@@H](CC=C4C[C@@H](O)CC[C@@]43C)[C@@H]2CC[C@]12O[C@@H]1C[C@H](C)CN[C@H]1[C@H]2C | inactive
14 | ClC1=C(Cl)[C@]2(Cl)[C@@H]3[C@H]4C[C@H]([C@@H]5O[C@H]45)[C@@H]3[C@@]1(Cl)C2(Cl)Cl | inactive
15 | CN(C)CCO | inactive

The molecules below were run against human Matrix Metalloproteinase-9 (MMP9), MMP9 (gene 4318) (UniProt P14780) (assay: NVS_ENZ_hMMP9: NovaScreen (NVS) Enzymatic Assay for human Matrix Metalloproteinase-9 (MMP9) (AID 2283190);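 further: cell-free recombinant MMP9 protease activity read by fluorescent substrate signal; active means inhibition seen as loss of fluorescence signal versus DMSO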).
Procedure, shortened: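 Extracted enzyme, fluorescent substrate, 1 h post-dose read. Single conc 25 uM in duplicate, then concentration series for actives. Activity = signal loss relative to DMSO negative control.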

human Matrix Metalloproteinase-9 (MMP9), MMP9 (gene 4318), sequence (P14780 whole entry, looked up): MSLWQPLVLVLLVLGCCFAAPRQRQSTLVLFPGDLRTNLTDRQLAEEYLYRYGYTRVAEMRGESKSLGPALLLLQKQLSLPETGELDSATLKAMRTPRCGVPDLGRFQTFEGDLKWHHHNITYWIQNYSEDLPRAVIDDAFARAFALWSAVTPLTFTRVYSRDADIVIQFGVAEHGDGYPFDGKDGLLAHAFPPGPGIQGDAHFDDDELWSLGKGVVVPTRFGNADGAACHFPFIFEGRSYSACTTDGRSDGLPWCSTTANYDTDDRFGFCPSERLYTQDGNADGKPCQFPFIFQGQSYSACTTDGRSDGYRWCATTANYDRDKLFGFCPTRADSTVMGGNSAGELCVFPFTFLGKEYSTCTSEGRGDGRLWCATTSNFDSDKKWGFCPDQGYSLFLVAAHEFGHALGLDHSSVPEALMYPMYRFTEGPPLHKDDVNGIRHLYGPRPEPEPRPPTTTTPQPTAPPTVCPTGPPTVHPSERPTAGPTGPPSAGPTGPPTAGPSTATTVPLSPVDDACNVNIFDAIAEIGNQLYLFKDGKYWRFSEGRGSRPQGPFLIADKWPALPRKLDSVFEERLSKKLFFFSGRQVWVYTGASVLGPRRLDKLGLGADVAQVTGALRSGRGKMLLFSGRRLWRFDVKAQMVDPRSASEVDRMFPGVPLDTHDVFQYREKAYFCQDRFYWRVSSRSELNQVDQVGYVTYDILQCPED

Row | SMILES | outcome | AC50
16 | CC(C)C(=O)OCC(C)(C)C(OC(=O)C(C)C)C(C)C (centres undefined) | inactive | –
17 | CCCCCCCCCc1ccc(O)cc1 | inactive | –
18 | CO/C=C(/C(=O)OC)c1ccccc1COc1cccc(C(F)(F)F)n1 | inactive | –
19 | Sc1ccccc1 | – | 4.12 µM (active)

These molecules were tested against human Phosphodiesterase 4A1 (PDE4A1), PDE4A (gene 5141) (UniProt P27815) (assay: NVS_ENZ_hPDE4A1: NovaScreen (NVS) Enzymatic Assay for human Phosphodiesterase 4A1 (PDE4A1) (AID 2283191)).
Procedure, shortened: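 Cell-free recombinant human PDE4A1 with fluorescent substrate; product separated by electrophoretic mobility shift, 1 h. Screened at 25 uM, then up to 50 uM in concentration-response; loss of signal fitted against DMSO.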

human Phosphodiesterase 4A1 (PDE4A1), PDE4A (gene 5141), sequence (P27815 whole entry, looked up): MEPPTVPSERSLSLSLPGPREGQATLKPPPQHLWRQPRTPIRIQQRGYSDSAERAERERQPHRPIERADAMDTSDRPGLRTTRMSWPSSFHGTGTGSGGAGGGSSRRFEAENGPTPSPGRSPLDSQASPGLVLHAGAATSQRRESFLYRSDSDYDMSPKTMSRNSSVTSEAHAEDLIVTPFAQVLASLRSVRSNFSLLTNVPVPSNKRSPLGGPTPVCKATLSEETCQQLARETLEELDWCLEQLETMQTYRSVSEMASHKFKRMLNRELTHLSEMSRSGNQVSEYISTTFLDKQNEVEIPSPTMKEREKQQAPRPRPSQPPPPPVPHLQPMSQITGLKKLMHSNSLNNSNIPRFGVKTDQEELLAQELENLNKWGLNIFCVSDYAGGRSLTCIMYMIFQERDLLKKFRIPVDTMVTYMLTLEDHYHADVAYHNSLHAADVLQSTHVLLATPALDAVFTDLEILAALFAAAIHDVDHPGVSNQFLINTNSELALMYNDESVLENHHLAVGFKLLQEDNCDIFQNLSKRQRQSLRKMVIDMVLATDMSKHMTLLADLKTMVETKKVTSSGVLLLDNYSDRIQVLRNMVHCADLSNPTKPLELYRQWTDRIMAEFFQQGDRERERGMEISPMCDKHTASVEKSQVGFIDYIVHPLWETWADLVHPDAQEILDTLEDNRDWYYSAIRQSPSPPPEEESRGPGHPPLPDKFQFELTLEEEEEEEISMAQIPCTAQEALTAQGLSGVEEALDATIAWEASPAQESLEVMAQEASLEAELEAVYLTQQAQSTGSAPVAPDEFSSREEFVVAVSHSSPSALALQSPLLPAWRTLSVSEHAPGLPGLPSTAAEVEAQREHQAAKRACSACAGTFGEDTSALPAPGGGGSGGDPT

Row | SMILES | outcome | AC50
20 | CC1=C2C[C@H]3[C@@H](CC=C4C[C@@H](O)CC[C@@]43C)[C@@H]2CC[C@]12O[C@@H]1C[C@H](C)CN[C@H]1[C@H]2C | inactive | –
21 | Cc1cc2c3c(c1)C(c1ccccc1)=N[C@@H](NC(=O)c1ccncc1)C(=O)N3CC2 | – | 1.36 µM (active)
22 | O=S(=O)(O)C(F)(F)C(F)(F)C(F)(F)C(F)(F)C(F)(F)C(F)(F)F | inactive | –
23 | CCNc1nc(NC(C)C)nc(SC)n1 | – | 2.15 µM (active)
24 | CCCN(CCC)N=O | inactive | –
